Sampled rows, rich in hits. Any-hit rate of the full collection: about 18%.
GCN5L2 inh: inhibitors of human GCN5L2 histone acetyltransferase. Potency, µM (doses to about 58.9 µM), usual class: inhibitors. Q92830. hit rate 0.21% among 390,000. GCN5L2 HAT assay, ThioGlo1 CoA-SH fluorescence
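Free CoA generated was detected with ThioGlo1 (50uM) fluorescence at Ex340nm/Em540nm, read immediately and after 20 min at room temperature. Enzyme, 20 nM in HEPES pH 7.5 buffer, saw compounds 15 min before adding 75uM H3(1-25) peptide and 70uM acetyl-CoA.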
VDR inh: inhibitors of human vitamin D receptor. P11473. Potency, µM, hits mostly inhibitors. hit rate 0.93% among 400,000. VDR-SRC2-3 peptide fluorescence polarization, 2 h
Target sequence (P11473 whole entry, looked up): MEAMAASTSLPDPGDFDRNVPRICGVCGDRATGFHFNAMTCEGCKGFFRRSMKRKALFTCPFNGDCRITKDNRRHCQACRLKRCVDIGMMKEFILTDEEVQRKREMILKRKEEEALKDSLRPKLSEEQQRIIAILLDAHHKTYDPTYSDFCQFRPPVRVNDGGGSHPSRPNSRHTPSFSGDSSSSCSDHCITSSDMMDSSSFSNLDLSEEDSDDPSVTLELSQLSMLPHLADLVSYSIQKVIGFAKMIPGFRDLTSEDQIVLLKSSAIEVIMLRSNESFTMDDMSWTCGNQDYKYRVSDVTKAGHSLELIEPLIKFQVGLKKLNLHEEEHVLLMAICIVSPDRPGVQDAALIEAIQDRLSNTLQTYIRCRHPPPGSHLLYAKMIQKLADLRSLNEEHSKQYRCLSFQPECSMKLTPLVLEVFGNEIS
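The screen uses fluorescence polarization to detect compounds that interfere with recruitment of the SRC2-3 coactivator peptide to VDR; plates are read after 2 h at room temperature.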
TDP1 cell CPT: DT40-hTDP1 cell growth loss with CPT; chicken DT40 Tdp1-/-;hTDP1 cells + 20 nM CPT, ATP luminescence, 48 h; Potency, µM (highest dose often 46.2 µM), actives largely listed as inhibitors; hit rate 12% among 420,000; further: nearly all actives have a fitted effect of over 55% in size
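Chicken DT40 Tdp1-/- cells complemented with human TDP1, 400 cells/well, exposed to compounds plus 20 nM camptothecin for at least 48 h at 37 C; viability read as ATP content by CellTiter-Glo luminescence.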
TDP1 cell noCPT: qHTS for Inhibitors of human tyrosyl-DNA phosphodiesterase 1 (TDP1): qHTS in cells in absence of CPT. DT40 Tdp1-/- hTDP1 cells, no CPT, ATP luminescence, 48 h. hit rate 15% among 420,000. AID 686978, 2013. Potency, µM (highest dose often 46.2 µM), usual class: inhibitors; further: nearly all actives have a fitted effect of over 55% in size
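Camptothecin absent (DMSO only). Human TDP1-complemented DT40 knockout cells, 400 cells/well, 37 °C for minimum 48 hr; ATP measured via CellTiter-Glo, 30 min dark incubation, luminescence.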
PLK1 PBD block: blocks phosphopeptide binding to human PLK1 polo-box domain; P53350; Plk1 PBD binding of FITC phosphopeptide, fluorescence polarization; Potency, µM, usual class: inhibitors; hit rate 2.8% among 360,000; AID 720504; further: series mostly up to about 57 µM; nearly all actives have a fitted effect of over 65% in size
TDP1 block: blocks human tyrosyl-DNA phosphodiesterase 1; hit rate 0.28% among 350,000; recombinant TDP1, AlphaScreen DNA substrate cleavage; Potency, µM (top dose mostly 130 µM), most hits filed as inhibitors; Q9NUW8; further: nearly all actives have a fitted effect of over 40% in size
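Enzyme-compound mixtures sat 15 min at room temperature, followed by a 5 min reaction with 15 nM final substrate and 10 min with AlphaScreen beads. Recombinant human Tdp1 was used at 1 nM final.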
A number is an active result; – = inactive; ? = inconclusive; · = no result given; [ ] = remark or other dose. The call rests on the fitted dose curve; in most records, active means well fitted curve in the direction sought with a large enough effect; inconclusive means small, poorly fitted or top-dose-only effect, or another doubt; inactive means no such curve, though single readings can be large; an effect the other way counts as inactive or inconclusive.

SMILES	GCN5L2 inh	VDR inh	TDP1 cell CPT	TDP1 cell noCPT	PLK1 PBD block	TDP1 block
Cc1sc(NC(=O)C2=COCCO2)nc1-c1ccc(Br)cc1	–	–	?	?	–	–
CCCCNC(=O)C1C(c2ccccc2)=Nc2ccccc2N1C(=O)c1ccc(C)cc1 (stereo not given)	·	·	13µM	?	–	·
Cc1cccc(OCC(=O)Nc2ccc(N3CCCC3)cc2)c1C	–	–	–	?	–	–
NC(=O)c1cccc(-c2cc(Nc3ccc(OC(F)(F)F)cc3)ncn2)c1	–	–	?	14.6µM	–	–
O=c1ccc2cc(S(=O)(=O)NCc3ccccc3)ccc2[nH]1	–	–	–	–	–	·
CC(C)(C)C(=O)Nc1nnc(SCC(=O)NC2CCCCC2)s1	–	–	–	?	–	–
COc1ccc(Cl)cc1-c1cc(C(=O)NCc2cccs2)[nH]n1	·	·	12µM	?	–	·
Cc1cc(C(=O)CSc2nnc(NCc3ccccc3)s2)c(C)n1C	–	–	10µM	13µM	–	–
Cc1ccccc1NC1=C/C(=N\S(=O)(=O)c2ccc(C(=O)O)cc2)c2ccccc2C1=O	–	?	16µM	18µM	–	–[0.0935 µM]
COc1ccc(NC(=O)COC(=O)Cn2cnc3ccccc32)cc1	–	–	–	–	–	–
COc1ccc(N2CCN(C(=O)CSc3nnc4c(C)cc5c(C)cc(C)cc5n34)CC2)cc1	–	–	?	23µM	–	–
Cc1c(NC(=O)C(F)(F)F)ccc2nc3c(=O)n(C)c(=O)n(C)c3nc12	–	–	?	16.4µM	·	–
CC1=CC(C)(C)N(C(=O)c2ccccc2)c2ccccc21	–	–	–	–	–	–
OCCN(Cc1ccccc1)c1ncnc2sccc12	–	–	?	13µM	–	–
COc1ccc2c(c1)CCc1cnc(-n3ncc(C(=O)NCc4cc(C)no4)c3C3CC3)nc1-2	·	·	–[9.04 µM]	–	·	·
Cc1csc(SCC(=O)NC(C)C2CC3CCC2C3)n1 (stereo not given)	–	–	–	–	–	–
Cc1ccccc1NC(=S)N(Cc1ccccn1)Cc1ccccc1Cl	–	–	?	?	–	–
COCCOC(=O)c1[nH]c2c(c1C)C(=O)CC(c1cc(OC)ccc1OC)C2 (stereo not given)	–	–	2.9µM	2.6µM	?	–
COc1ccc(/C(C)=N/Nc2ccc(C(=O)O)cc2)c(OC)c1	–	–	–	–	–	–
CCc1ccc(Nc2n[n+](-c3ccccc3)c(-c3ccc(OCc4ccccc4)cc3)s2)cc1	–	–	4.6µM	5.2µM	?	·
CCOC(=O)c1ccc(NC(=O)C2=C(C)C(=O)OC23CCCCCC3)cc1	–	–	?	?	·	–
COc1ccccc1C1c2[nH]c3ccccc3c2C[C@H]2C(=O)N(C3CCN(Cc4ccccc4)CC3)CC(=O)N12 (stereo not given in full)	?	–	?	9.2µM	–	·
CN(Cc1cccc(Cl)c1Cl)c1ccc(S(=O)(=O)N2CCCCC2)cc1[N+](=O)[O-]	–	–	?	21µM	–	–
O=C(c1cnn2c(-c3ccccc3)cc(-c3ccccc3)nc12)N1CCN(Cc2ccccc2)CC1	·	–	?	–	–	·
O=C(COc1cccc(NC(=O)c2ccccc2)c1)c1ccc(F)cc1	–	–	?	–	–	–
SMILES	GCN5L2 inh	VDR inh	TDP1 cell CPT	TDP1 cell noCPT	PLK1 PBD block	TDP1 block
O=C(CCNS(=O)(=O)c1cccc2nsnc12)Nc1ccc(F)cc1	–	–	–	–	·	–
Cc1sc2ncn(CC(=O)N3CCOCC3)c(=O)c2c1-c1ccccc1	–	–	?	–	–	–
Cc1ccccc1CN1C(=O)c2ccccc2S(=O)c2ccc(C(=O)NCc3ccco3)cc21 (stereo not given)	–	–	?	?	·	–
COc1ccc(Nc2ncc(C(=O)N3CCN(c4cccc(Cl)c4)CC3)c3ccccc23)cc1	–	–	15µM	4.6µM	·	–
Cc1cccc(CNC(=O)C2CCN(c3nc4ccc(Cl)cc4[nH]3)CC2)c1	–	–	?	?	·	–
O=C(CCCOc1ccccc1)NC(=S)Nc1ccccc1	–	–	?	?	?	–
